# Bioassay records deposited in PubChem by several laboratories.
# H9c2 protect = myocardial damage modulation in H9c2 cells. protection from H2O2 cell death, % at 20 µM. H9c2 cardiomyocytes, H2O2 injury protection, ATPLite, 2 h. actives 0.63% (n = 360,000);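 active = compounds giving at least 50% protection of heart cells from peroxide-induced death in the single-dose screen, raw or plate-pattern-corrected value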;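 note: 0% = DMSO wells with peroxide and 100% = DMSO wells without peroxide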
# Calb FLC = C. albicans growth modulation with fluconazole. C. albicans CaCi-2 (fluconazole-resistant clinical isolate) + fluconazole, Alamar Blue growth, 48 h. growth inhibition, % (test concentration not listed). actives 0.57% (n = 300,000);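 active = growth inhibition above about 58% in most replicates, limit read from the data, passing the limit was not always enough; inconclusive = exactly half the replicates above a set limit; inactive = most replicates below a set limit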;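 note: all wells also contain fluconazole at 8 µg/ml as a sub-toxic cotreatment; 0% = median of DMSO wells and 100% = median of geldanamycin control wells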
# Efflux pump mplx = blocks antifungal efflux pumps in multiplex yeast assay; actives 0.44% (n = 330,000); S. cerevisiae Candida pump triplex, Nile Red efflux; inhibition, % at 10 µM;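 active = plate passing quality check with inhibition over a set limit, or well fluorescence over plate mean plus 4 SD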;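 note: Nile Red retained in pooled yeast measured as flow cytometry median fluorescence; 0% = buffer negative control and 100% = Enniatin B positive control; higher means more Nile Red kept so more efflux inhibition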
# Cl transport mod = modulates chloride dependent transport by human KCC2 | Q9H2X9 | KCC2 cells, thallium flux FluoZin-2 fluorescence | B-score of Tl+ flux slope (higher = more flux/activation; lower = inhibition) at 10 µM | actives 2.2% (n = 190,000);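 active = thallium flux slope and its plate-corrected score both differing from the plate sample mean at a set confidence after two filtering rounds, in either direction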;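 note: slope of fluorescence scaled to starting intensity during 10 to 20 s after thallium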
# PHOSPHO1 block = inhibitors of human PHOSPHO1 phosphatase. actives 1.1% (n = 290,000). inhibition, % at 13.3 µM. Q8TCT1. recombinant PHOSPHO1, absorbance phosphatase assay. AID 1565; in the data active = inhibition above about 60%
# KCC2 sec1 = KCC2 (human) modulation, secondary assay; shares compounds with Cl transport mod; HEK293-KCC2, thallium flux, FluoZin2 fluorescence; stronger effect = higher value; normalised thallium flux (F/F0 slope) at 10 µM; actives 15% (n = 3,700);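 active = thallium flux slope above the same plate's solvent-only control mean plus 3 SD; inconclusive = the two replicate wells disagree; inactive = no significant difference from solvent-only control wells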
# KCC2 bumet counter = thallium flux despite bumetanide block in KCC2 cells, secondary assay 3. shares compounds with Cl transport mod. HEK293-KCC2 + bumetanide/ouabain, thallium flux FluoZin2; stronger effect = higher value. normalized thallium flux at 10 µM. actives 49% (n = 3,700);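 active = thallium entry rate above the same plate's blocked-transporter control wells by more than 3 SD; inconclusive = the two repeat wells disagree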;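 note: raw slope of fluorescence over initial fluorescence between 10 and 20 s after thallium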
# KCC2 secondary2 = confirmation of human KCC2 transport modulators | normalized thallium flux at 10 µM | shares compounds with Cl transport mod | HEK293-KCC2, thallium flux FluoZin2 fluorescence; actives lie on both sides; F/F0 rise rate, 10–20 s post-thallium | actives 23% (n = 3,700);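 active = thallium flux slope more than 3 SD above or below the plate's solvent-only control mean, mostly below; inconclusive = the two repeat wells disagreed; inactive = no significant shift from solvent-only controls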;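 note: raw slope with 0.1% DMSO as baseline and bumetanide as block control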
# HEK293 Tl flux = parental HEK flux effect, counter-screen | HEK293 parental cells, thallium flux FluoZin2, ouabain; baseline-ratio fluorescence slope, 10–20 s after thallium | actives 46% (n = 3,700) | AID 1716 | shares compounds with Cl transport mod | thallium flux rate (normalised fluorescence) at 10 µM;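 active = thallium flux rate significantly above the same plate's solvent-only control wells, beyond their mean plus 3 SD; inconclusive = the two replicate wells gave conflicting results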
# KCC2 retest ouab = confirmation of human KCC2 modulators with ouabain; raw Tl+ flux slope (below DMSO = inhibition, above = activation) at 10 µM; HEK293-KCC2, thallium flux FluoZin2 fluorescence; bidirectional: low = inhibitor, high = activator; shares compounds with Cl transport mod; actives 48% (n = 3,700);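 active = thallium flux slope beyond 3 SD from same-plate DMSO control mean in most replicates, usually higher, sometimes lower; inconclusive = repeat tests gave conflicting results; inactive = no significant difference from controls in most replicates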;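 note: slope of initial-normalized fluorescence between seconds 10 and 20 after thallium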
# HEK counter2 = acts in parental HEK cells, second KCC2 counter-screen; shares compounds with Cl transport mod; HEK293 parental, thallium flux FluoZin-2 fluorescence slope; thallium flux slope at 10 µM; actives 33% (n = 3,700); AID 1718;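 active = thallium flux slope above the same plate's solvent-control mean plus 3 SD in both duplicate wells; inconclusive = duplicate wells that disagreed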;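 note: run without ouabain in cells lacking the KCC2 cotransporter; slope of fluorescence scaled to its starting value between 10 and 20 s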
# The depositor's hits bear a star; ? = inconclusive; . = no result given. In the library only some 3.3% were active in any assay of this set; here they are far more common.
SMILES,H9c2 protect,Calb FLC,Efflux pump mplx,Cl transport mod,PHOSPHO1 block,KCC2 sec1,KCC2 bumet counter,KCC2 secondary2,HEK293 Tl flux,KCC2 retest ouab,HEK counter2
CCOC(=O)CC1C(=O)NCCN1c1nc2ccc(C)cn2c(=O)c1/C=C1\SC(=S)N(CC(C)C)C1=O (centres undefined),2.5,-13.4,0.2,-5.23*,28.1,0.00351*,0.000406*,0.0142*,0.00326*,0.00709*,0.0049*
CCCCCN1C/C=C\C(c2ccc(OC)cc2)N(Cc2ccc(F)cc2)C(=O)C1 (centres undefined),2.0,-2.9,.,-2.52*,22.1,0.00962,0.00486,?,0.00702,0.017*,0.00987
N#Cc1c(C(F)(F)F)cc(-c2ccco2)nc1SCc1ccccn1,-11.8,-3.5,0.3,-0.317,-40.9,.,.,.,.,.,.
Cn1c(N2CCOCC2)c(/C=N/O)c2ccccc21,1.5,-39.7,0.0,0.0126,26.0,.,.,.,.,.,.
OC(Cc1cccnc1)c1ccccc1 (centres undefined),-0.7,.,.,.,.,.,.,.,.,.,.
COc1cc(C(=O)NNC(=O)c2ccccc2OCc2c(C)noc2C)cc(OC)c1OC,7.8,.,0.2,.,.,.,.,.,.,.,.
CC1CN(C(=O)C(C)OC(=O)c2ccc3ncsc3c2)CC(C)O1 (centres undefined),1.8,.,0.1,.,.,.,.,.,.,.,.
Cc1ccc(C(=O)CCC(=O)OC(C)C(=O)NC2CCCCC2C)cc1 (centres undefined),-7.4,.,0.2,.,.,.,.,.,.,.,.
COC(=O)c1ccc(C(C(=O)NCc2ccccc2)N(Cc2cccs2)C(=O)c2cnccn2)cc1 (centres undefined),76.3*,-6.3,0.0,.,1.8,0.00931,0.0059,0.0328,0.00846,0.0202,0.0113
CN(c1ccc(OCc2nnc(-c3ccccc3)o2)cc1)S(=O)(=O)c1ccccc1,-21.2,15.9,-0.1,-4.17*,-40.4,0.0171,?,0.0299,0.00573*,0.0144,0.00927
COc1ccc(SC[C@H](CC(C)C)N2CCN(CCc3ccccc3)CCC2=O)cc1,-6.8,-25.2,0.1,-4.64*,22.1,0.00609,0.00357,?,0.0058*,0.0133*,0.00872
CC(C)Oc1cccc(C(=O)Nc2ccccc2N2CCOCC2)c1,-2.7,-6.4,0.0,-8.53*,-27.3,0.00806,0.00511,0.0312,0.00692,0.0332,0.0106
CCOC(=O)C1(CCCc2ccccc2)CCN(Cc2cnc(C)s2)CC1,-15.8,-12.5,0.0,-4.91*,23.0,?,0.00557,?,0.00817,0.0238,0.00892
CCOC(=O)N1CCN(C(=S)NC(=O)c2c(-c3c(Cl)cccc3Cl)noc2C)CC1,23.6,11.5,0.0,11*,10.8,?,0.0326*,?,0.018*,0.0316*,0.0188*
O=C(CSc1nc(-c2ccc(F)cc2)cs1)N1CCN(C(=O)c2ccco2)CC1,5.0,-6.3,0.1,-3.06*,27.5,0.00739,0.00608,0.0288,0.00609,0.0148*,0.00901
CNC(=O)N1CCC(C(=O)c2c(C)c(C)c(C)c(C)c2C)CC1,-1.4,3.0,-0.1,.,31.6,.,.,.,.,.,.
CC(Oc1ccc(Cl)cc1C(N)=O)C(=O)N1CCc2ccccc21 (centres undefined),8.9,.,-0.1,.,.,.,.,.,.,.,.
O=[N+]([O-])c1cc(Cl)c(O)c2ncccc12,13.3,107.3*,.,4.53*,12.5,0.0133*,0.0161*,0.0319,0.0105*,?,?
